Measurements taken from PubChem BioAssay (EPA / NIEHS).
Activity calls are given as the source filed them. The calls were made as follows: active = hit-call score of the fitted dose curve at least 0.9, where 1 is the maximum; inactive = score below 0.9.

Assay: ATG_FoxO_CIS: Attagene CIS-FACTORIAL HepG2 Assay for human Forkhead box O (FoxO) (AID 2282943)
Details: HepG2 Attagene cis-reporter, FoxO element, mRNA; actives raise or lower the signal
Method in brief: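 HepG2 cells transiently transfected with cis-promoter-driven multiple reporter transcription units; 24 h after chemical dosing, reporter mRNA quantified by RT-PCR, fluorescent primer extension, HpaI digestion and capillary electrophoresis. Bidirectional fitting versus DMSO baseline.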

Row | Compound | outcome
1 | Cc1ccc(S(=O)(=O)O)c(C)c1 | inactive
2 | NCC(F)(F)C(F)(F)C(F)(F)C(F)(F)C(F)(F)C(F)(F)C(F)(F)F | inactive
3 | O=[N+]([O-])c1ccc(O)cc1 | inactive
4 | CC(C)(C)c1cccc(C(C)(C)C)c1O | inactive
5 | CCCCCCCC(=O)O | inactive
6 | CCCCC[C@H](O)CC(=O)CCc1ccc(O)c(OC)c1 | inactive
7 | CCc1ccc(CCOc2ccc(CC3SC(=O)NC3=O)cc2)nc1 (stereo not drawn) | inactive
8 | CC(O)C(=O)O (stereo not drawn) | inactive
9 | CC(C)CCCCCCOC(=O)CCCCC(=O)OCCCCCCC(C)C | inactive
10 | O=C1OC2(c3ccccc31)c1cc(Br)c(O)c(Br)c1Oc1c2cc(Br)c(O)c1Br | inactive
11 | COCC(C)O (stereo not drawn) | inactive
12 | CCCCCCCCCCCCCCCS(=O)(=O)Oc1ccccc1 | inactive
13 | Cc1cc(C)c(O)c(C)c1 | inactive
14 | C#C[C@]1(O)CC[C@H]2[C@@H]3CCC4=CC(=O)CC[C@@H]4[C@H]3CC[C@@]21C | inactive
15 | CC(C)(C)c1ccc(O)c(C(C)(C)C)c1 | inactive
16 | Oc1cccc(O)c1 | inactive
17 | CC[C@H](C)[C@@H](C(=O)O)n1sc2ccccc2c1=O | inactive

Assay: ATG_GATA_CIS: Attagene CIS-FACTORIAL HepG2 Assay for human GATA Binding Protein (AID 2282944)
Details: HepG2 GATA cis-element reporter, Attagene multiplex mRNA; actives raise or lower the signal
Method in brief: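 Read-out: fluorescent reporter mRNA fragments resolved by capillary electrophoresis after RT-PCR. Human liver HepG2 cells carried transiently transfected cis-regulated reporter constructs; chemicals incubated 24 h; gain or loss of signal fitted relative to DMSO.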

Row | Compound | outcome
18 | CCCCC(CC)COC(=O)CCCCC(=O)OCc1ccccc1 (stereo not drawn) | inactive
19 | FC(F)(I)C(F)(F)C(F)(F)C(F)(F)C(F)(F)C(F)(F)I | inactive
20 | Cc1oc(-c2ccccc2)nc1CCOc1ccc(C[C@H](Nc2ccccc2C(=O)c2ccccc2)C(=O)O)cc1 | inactive
21 | CN1CCC[C@H]1c1cccnc1 | inactive
22 | COCC(C)OCC(C)O (stereo not drawn) | inactive
23 | CN1CCN(c2ccccc2/C=C2\SCCN(c3ccc(Cl)c(Cl)c3)C2=O)CC1 | inactive
24 | CC(C)(C)CC(C)(C)c1ccc(O)c(-n2nc3ccccc3n2)c1 | inactive
25 | C[C@@H]1C[C@H]2[C@@H]3CCC4=CC(=O)C=C[C@]4(C)[C@@]3(F)[C@@H](O)C[C@]2(C)[C@@]1(O)C(=O)COP(=O)(O)O | inactive
26 | CCc1nn(C2CCCCC2)c2cc(C3(C#N)CCC(C(=O)O)CC3)ccc12 (stereo not drawn) | inactive
27 | N#C[C@@H]1CC(F)(F)CN1C(=O)CNC1CC2CCC(C1)N2c1ncccn1 (stereo partly drawn) | inactive
28 | CCCCCCCCC(=O)O | inactive
29 | NC(=O)N(O)[C@@H]1C=C[C@H](Oc2cccc(Oc3ccc(F)cc3)c2)C1 | inactive
30 | CC(=O)CC(C)(C)O | inactive
31 | CCCCCCCCCCCCCC[N+](C)(C)C | inactive
32 | CC(=O)NC1(c2cccc(F)c2)CCN(CC[C@@]2(c3ccc(Cl)c(Cl)c3)CN(c3ccccc3)C(=O)CO2)CC1 | inactive
33 | CCCCCCCCCCCCc1ccccc1S(=O)(=O)O | inactive
34 | Cc1cc(CCN2CCN(c3nsc4ccccc34)CC2)cc2c1NC(=O)CC2(C)C | inactive
35 | CCCCCCC(=O)O | inactive

Row | Compound | outcome
36 | OC1CCC(C2CCCCC2)CC1 (stereo not drawn) | inactive
37 | Cc1ccc(S(=O)(=O)O)c(C)c1 | inactive
38 | NCC(F)(F)C(F)(F)C(F)(F)C(F)(F)C(F)(F)C(F)(F)C(F)(F)F | inactive
39 | O=[N+]([O-])c1ccc(O)cc1 | inactive
40 | CC(C)(C)c1cccc(C(C)(C)C)c1O | inactive
41 | CCCCCCCC(=O)O | inactive
42 | CCCCC[C@H](O)CC(=O)CCc1ccc(O)c(OC)c1 | inactive
43 | CCc1ccc(CCOc2ccc(CC3SC(=O)NC3=O)cc2)nc1 (stereo not drawn) | inactive
44 | CC(O)C(=O)O (stereo not drawn) | inactive
45 | CC(C)CCCCCCOC(=O)CCCCC(=O)OCCCCCCC(C)C | inactive
46 | O=C1OC2(c3ccccc31)c1cc(Br)c(O)c(Br)c1Oc1c2cc(Br)c(O)c1Br | inactive
47 | COCC(C)O (stereo not drawn) | inactive
48 | CCCCCCCCCCCCCCCS(=O)(=O)Oc1ccccc1 | inactive
49 | Cc1cc(C)c(O)c(C)c1 | inactive
50 | C#C[C@]1(O)CC[C@H]2[C@@H]3CCC4=CC(=O)CC[C@@H]4[C@H]3CC[C@@]21C | inactive
51 | CC(C)(C)c1ccc(O)c(C(C)(C)C)c1 | inactive
52 | Oc1cccc(O)c1 | inactive
53 | CC[C@H](C)[C@@H](C(=O)O)n1sc2ccccc2c1=O | inactive
